Among the data in PubChem BioAssay (NCI) are growth values, retold here.

Experiment in all cases: NCI-60 one-dose screen, 48 h (100 = growth as untreated, 0 = no growth, -100 = all killed)
Holding throughout (details): 10 µM unless noted

Assay [1] concerns HCT-15 colon.
Assay [2] has as its system HT29 colon.
Assay [3] deals with SNB-75 CNS.
In assay [4] the test system is SNB-19 CNS.
In assay [5] the test system is PC-3 prostate.
Assay [6] relates to SK-MEL-5 melanoma.
In assay [7] the test system is UACC-62 melanoma.
For assay [8], the system named is LOX IMVI melanoma.
Assay [9] concerns SK-MEL-28 melanoma.
Assay [10] relates to SK-MEL-2 melanoma.
Assay [11] concerns EKVX NSCLC.
Assay [12] has as its system SN12C renal.
In assay [13] the test system is UO-31 renal.
Assay [14] deals with TK-10 renal.
Assay [15] concerns ACHN renal.
The subject of assay [16] is CAKI-1 renal.
Assay [17] relates to A498 renal.
In assay [18] the test system is CCRF-CEM leukemia.
Assay [19] has as its system MOLT-4 leukemia.
For assay [20], the system named is U251 CNS.

Compounds without any hit were thinned out: in the full panel of roughly 83,000, 20% have a hit.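 Step 1: grow cells in 96-well plates. Step 2: add test compound at a single concentration. Step 3: incubate 48 h. Step 4: record percent growth.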 Values without a mark were called inactive. Activity calls are given as the source filed them. Rule for the calls: active = growth percent below 10; inactive = the rest.

Take `Cc1ccc(Nc2oc(-c3ccccc3)nc2[P+](c2ccccc2)(c2ccccc2)c2ccccc2)cc1`: the growth in [1] is -34.4% (active); in [2] it was -28.1% (active); in assay [3], -2.21% (active); in [4] it was 0.303% (active); in assay [5], -21.1% (active); in assay [6], -99.7% (active). Further, the growth in [7] was -35.4% (active); in [8], -100% (active); in assay [9], 1.52% (active); in assay [10] it was -69.1% (active); in assay [11], -31.3% (active); in assay [12], 7.56% (active). Besides, the growth is -72.8% (active) in assay [13]; -32.2% (active) in [14]; 2.5% (active) in [15]; -29.8% (active) in assay [16]; -52.2% (active) in assay [17]; 6.27% (active) in assay [18]. Also, the growth in [19] was -2.23% (active).

On to `Cc1ccc(S(=O)(=O)c2nc(-c3ccccc3)oc2S(C)=O)cc1` (stereo unspecified), for which the growth in assay [1] is -53.1% (active); in [2], -31.8% (active); in assay [3], 66.7%; in [4], 68.9%; in [5], 22.3%; in [6], 44.4%. The growth in assay [7] was 50.6%; in assay [8] it was -87.7% (active); in assay [9], -63.2% (active); in assay [10], 50.3%; in assay [11], 55.6%; in assay [12] it was 40.2%. Also, the growth in assay [13] is -80.5% (active); in assay [14], -94.8% (active); in [15], -99.2% (active); in [16], -98.4% (active); in [17] it was 75.9%; in assay [18], -41% (active). The growth in [19] is -29.5% (active).

Regarding `O=C1/C(=C/c2ccccc2)COc2ccc(O)cc21`, the growth in [1] was 57.1%; in assay [2], 62.7%; in assay [3], 99.7%; in [4], 93.6%; in assay [5], 84.2%; in assay [6], 97.3%. In addition, the growth was 86.6% in assay [7]; 89.8% in assay [8]; 103% in [9]; 104% in assay [10]; 105% in assay [11]; 91.7% in assay [12]. The growth was 76.4% in assay [13]; 106% in assay [14]; 101% in [15]; 93.5% in [16]; 99.5% in assay [17]; 21.5% in assay [18]. Moreover, the growth in [19] is 78.6%.

On to `COC(=O)[C@H](C)NC(=O)[C@@H]1CCCN1C(=O)CNC(=O)[C@H](C)N`, for which the growth in [1] was 97.4%; in [2], 104%; in [3] it was 78.3%; in [4], 98.6%; in [5] it was 102%; in assay [6] it was 101%. In addition, the growth in assay [7] was 88.8%; in assay [8], 96.3%; in [9], 118%; in [10], 113%; in assay [11], 89.6%; in assay [12], 105%. The growth in [13] was 91.2%; in [14], 95.5%; in assay [15], 108%; in assay [16] it was 88.4%; in assay [17] it was 93.2%; in assay [18], 115%. Moreover, in assay [19], the growth is 102%.

With `COc1cc(OCc2cccc(-c3ccccc3)c2C)cc(OC)c1CN1CCCCC1C(=O)NCCOCCOCCN` (stereo unspecified), the growth in assay [1] was 87.9%; in assay [2] it was 5.46% (active); in [3] it was 73.8%; in assay [4], 67.9%; in assay [5] it was 74.6%; in assay [6], 87.2%. For the same molecule, the growth in [7] was 99.4%; in assay [8] it was -73.7% (active); in [9] it was 87.7%; in [10], 98.4%; in assay [11], 85.5%; in assay [12], 87.6%. The growth in assay [13] was 79.1%; in assay [14] it was 125%; in [15], 98.7%; in assay [16], 92.4%; in assay [17], 72.9%; in assay [18] it was 1% (active). Moreover, the growth in assay [19] was 38.4%.

`CCOc1ccc(-c2cc(C3(S(=O)(=O)c4ccc(C)cc4)CC=CC3)on2)cc1`: the growth in assay [1] is 75.3%; in assay [2], 77.7%; in assay [3], 97.3%; in assay [4] it was 95.4%; in [5], 75.2%; in assay [6], 69.8%. Moreover, the growth in [7] was 66.7%; in assay [8], 91.1%; in assay [9], 115%; in assay [10], 90.3%; in assay [11], 68.8%; in assay [12], 87%. Also, the growth in assay [13] was 81.4%; in assay [14], 94.1%; in [15], 86.8%; in assay [16] it was 83.2%; in assay [17], 72.1%; in assay [18], 76.6%. In addition, the growth in [19] was 76.8%.

`CN1CCN(CC(=O)N(C)c2ccc(N=C(c3ccccc3)c3c(O)[nH]c4ccc([N+](=O)[O-])cc34)cc2)CC1`: the growth in assay [1] was 56.8%; in assay [2], 22.7%; in assay [3] it was 74.3%; in [4], 89.2%; in assay [5], 47.6%; in assay [6], 53%. The growth in [7] was 102%; in assay [8] it was 36.3%; in [9], 75.4%; in [10] it was 52.7%; in assay [11] it was 94.2%; in assay [12] it was 56.8%. Moreover, the growth in assay [13] is 28.8%; in assay [14], 103%; in [15], 54%; in assay [16] it was 47.1%; in assay [17], 66.7%; in assay [18], 15.1%. The growth in assay [19] is 15.7%.

In the case of `O=C(Nc1ncc(Cc2ccc(Cl)cc2)s1)c1ccc2c(c1)OCCO2`, the growth in assay [1] is 8.98% (active); in [2] it was 7.68% (active); in assay [3], 23%; in assay [4], 43.4%; in [20] it was 17.6%; in assay [5] it was 30.3%. Further, the growth in assay [7] was 45.8%; in assay [8], 31.3%; in assay [9] it was 76.2%; in [10], 41%; in assay [11], 35.7%; in assay [12], 30.8%. In addition, the growth was 50.2% in assay [13]; 49.5% in assay [14]; 29.8% in [15]; 28.7% in assay [16]; -2.66% (active) in [17]; 15.4% in assay [18]. Also, the growth in [19] is 6.99% (active).

Regarding `COc1c(O[C@@H]2OC(CO)[C@H](O)[C@H](O)C2O)cc2oc3cc(O)c(CC=C(C)C)c(O)c3c(=O)c2c1CC=C(C)C` (stereo partly specified), the growth is 97.9% in assay [1]; 93.6% in assay [2]; 93.9% in assay [3]; 96.1% in [4]; 73.8% in assay [5]; 97.8% in assay [6]. The growth in assay [7] was 83.8%; in assay [8], 85.2%; in [9], 106%; in assay [10] it was 97.3%; in assay [11] it was 93.5%; in assay [12], 84.4%. The growth is 90.8% in [13]; 110% in [14]; 96.5% in assay [15]; 103% in assay [16]; 83.8% in assay [17]; 92.9% in [18]. Further, in assay [19], the growth is 62.2%.

As for `COc1ccc(-n2c(=O)n(-c3ccc(-c4nc5ccc(F)cc5s4)cc3)c(=O)c3cccnc32)cc1`, the growth was 101% in assay [1]; 87.3% in assay [2]; 75.2% in [3]; 98.5% in assay [4]; 94.5% in [5]; 101% in assay [6]. Moreover, the growth was 87.4% in assay [7]; 99.5% in assay [8]; 107% in assay [9]; 103% in assay [10]; 91.6% in assay [11]; 100% in assay [12]. The growth in assay [13] is 75.6%; in assay [14], 119%; in [15], 103%; in assay [16], 85.3%; in assay [17] it was 98.2%; in assay [18] it was 102%. Further, in assay [19], the growth was 97.7%.

With `O=C1C=CC2(O)OC(c3ccccc3)CC(=O)C2=C1O` (stereo unspecified), the growth in assay [1] is 64.9%; in assay [2], 108%; in assay [3], 92%; in assay [4] it was 87.8%; in [5], 79.7%; in assay [6], 89.8%. The growth in assay [7] was 80.7%; in assay [8], 77%; in assay [9], 95.7%; in assay [10], 102%; in [11], 89.1%; in [12], 78.9%. Moreover, the growth in [13] was 62.7%; in assay [14], 126%; in assay [15], 97.8%; in assay [16] it was 86.5%; in [17], 96%; in [18] it was 46.1%. The growth in [19] is 77.8%.

Take `O=C(Nc1ccc2c(c1)-c1ccccc1C2)C1CC(=O)N(c2ccc3c(c2)OCO3)C1` (stereo unspecified): the growth was 89.3% [50 µM] in assay [1]; 64.6% [50 µM] in assay [2]; -2.42% [50 µM] (active) in assay [3]; 46.4% [50 µM] in assay [4]; 33.1% [50 µM] in assay [5]; 56% [50 µM] in assay [6]. The growth in assay [7] was 44.3% [50 µM]; in assay [8], 63.1% [50 µM]; in assay [9] it was 33.4% [50 µM]; in [10] it was 89.2% [50 µM]; in assay [11] it was 78.1% [50 µM]; in [12], 73% [50 µM]. The growth in [13] was 97.7% [50 µM]; in [14], 60.6% [50 µM]; in assay [15], 64.5% [50 µM]; in assay [16], 61% [50 µM]; in [17] it was 26.1% [50 µM]; in [18], 100% [50 µM]. Further, the growth in assay [19] is 99.7% [50 µM].

For `O=C(/C=C/c1ccc([N+](=O)[O-])cc1)c1cccc(Nc2nc(Nc3ccccc3)nc(Nc3ccccc3)n2)c1`, the growth in assay [1] is 68.6%; in assay [2], 68.2%; in assay [3], 52.4%; in assay [4], 93.7%; in assay [5], 62.1%; in assay [6], 62.8%. Moreover, the growth was 82.7% in assay [7]; 67.9% in assay [8]; 88.3% in assay [9]; 37.5% in assay [10]; 65.1% in assay [11]; 89.1% in [12]. The growth in [13] is 38.9%; in assay [14], 66.3%; in assay [15], 80%; in assay [16], 72.5%; in assay [17], 70%; in assay [18] it was 46.2%. The growth in assay [19] was 46.4%.

With `N#CC1=C(N)Oc2c(ccc3cccnc23)C1c1ccccc1` (stereo unspecified), the growth in assay [1] is 28%; in assay [2], 12.6%; in assay [3] it was -6.14% (active); in assay [4] it was 52.7%; in assay [20], 23.1%; in [5], 22.8%. The growth was 47.2% in [7]; 33.7% in assay [8]; 49.4% in assay [9]; 43.2% in assay [10]; 51.8% in assay [11]; 49.5% in assay [12]. Further, the growth was 43.6% in [13]; 73% in [14]; 45.8% in [15]; 39.9% in [16]; 9.1% (active) in assay [17]; 15.7% in assay [18]. In addition, the growth in assay [19] was 39.2%.
